A selection: hits, their analogues and other compounds. The true share with any hit is near 19%.
TDP1 cell CPT: qHTS for Inhibitors of human tyrosyl-DNA phosphodiesterase 1 (TDP1): qHTS in cells in presence of CPT. chicken DT40 Tdp1-/-;hTDP1 cells + 20 nM CPT, ATP luminescence, 48 h. Potency, µM (titrated, usually from 46.2 µM), inactives show at the highest dose activity change, negative = growth inhibition, hits mostly inhibitors. 420,000 tested, 12% active. AID 686979, 2013; also: potency is read from the fitted curve at half-maximal effect; nearly all actives have a fitted effect of over 55% in size
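Chicken DT40 Tdp1-/- cells stably complemented with human TDP1 were seeded at 400 cells/well in medium containing 20 nM camptothecin, exposed to pin-transferred compounds, and grown at 37 °C for at least 48 hr. Viability was read as ATP luminescence.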
TDP1 cell noCPT: qHTS for Inhibitors of human tyrosyl-DNA phosphodiesterase 1 (TDP1): qHTS in cells in absence of CPT; DT40 Tdp1-/- hTDP1 cells, no CPT, ATP luminescence, 48 h; Potency, µM (highest dose often 46.2 µM), for the others: at the highest dose activity change, negative = growth inhibition, hits mostly inhibitors; 420,000 tested, 15% active; also: potency is read from the fitted curve at half-maximal effect; nearly all actives have a fitted effect of over 55% in size
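Luminescent ATP content (CellTiter-Glo) served as the growth readout. Knockout chicken DT40 cells expressing human TDP1 were exposed to compounds without camptothecin for a minimum 48 hr at 37 °C.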
IL-1B inflam inh: qHTS for Inhibitors of Inflammasome Signaling: IL-1-beta AlphaLISA Primary Screen; activity change, % at 57.5 µM; 360,000 tested, 4.7% active; THP-1 LPS/ATP IL-1B secretion, AlphaLISA, 16 h; stronger effect = lower value; AID 743279, 2014; in the data active = activity change below about -50%; inconclusive = mostly about -30% to -49%
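THP-1 cells pretreated 1 hr with compounds (up to 57.5 uM final), then stimulated with LPS (250 ng/mL final) plus ATP (1.25 mM final); secreted IL-1B measured by AlphaLISA after 16 hr, decreased signal indicating inhibition.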
HT1080NT lethal: qHTS for induction of synthetic lethality in tumor cells producing 2HG: qHTS for the HT-1080-NT fibrosarcoma cell line | HT-1080-NT fibrosarcoma viability, CellTiter-Glo ATP luminescence, 48 h | Potency, µM (highest dose often 46.1 µM), inactives show at the highest dose activity, negative = less viability, actives largely listed as cytotoxic | 360,000 tested, 1.6% active;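 also: NT is the 2HG producing partner of a matched IDH1 knockdown line; potency is read from the fitted curve at half-maximal effect; 0% = DMSO-treated cells and -100% = media-only wells without cells; nearly all actives have a fitted effect of over 55% in size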
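Compounds were tested in concentration-response format on HT-1080-NT cells for 48 hours at 37 degrees C. Cell viability came from CellTiter-Glo luminescence; curves were classified by r2, response magnitude and activity.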
HT1080 IDH1KD tx: qHTS for induction of synthetic lethality in tumor cells producing 2HG: qHTS for the HT-1080-IDH1KD cell line; HT-1080 IDH1 knockdown viability, ATP luminescence, 48 h; Potency, µM (highest dose often 46.1 µM), inactives show at the highest dose activity, negative = toxicity, actives largely listed as cytotoxic; 360,000 tested, 2% active; AID 686971, 2013;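 also: potency is read from the fitted curve at half-maximal effect; 0% = DMSO wells and -100% = cell-free medium wells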
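After a 2 h attachment period, IDH1KD HT-1080 cells took pin-transferred compound for 48 h at 37 °C; ATP-based luminescence after 10 min room-temperature reagent incubation reported viability.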
* hit, by the source's call; ? = inconclusive; . = no result shown; ! = not active in a repeat; [ ] = another dose, or the depositor's remark. Unless noted, calls follow the shape of the dose curve; as a rule, active = well fitted curve in the direction sought with a large enough effect; inconclusive = small, poorly fitted or top-dose-only effect, or another doubt; inactive = no such curve, though single readings can be large; an effect the other way counts as inactive or inconclusive. Unless noted, % is scaled to controls: 0 for no effect and ±100 for the full control effect.

SMILES	TDP1 cell CPT	TDP1 cell noCPT	IL-1B inflam inh	HT1080NT lethal	HT1080 IDH1KD tx
O=C(Nc1ccccc1)C1=C(N2CCOCC2)/C(=C/c2cccnc2)CC1	-5.3%	-12.6%	-25.2	5.2%	0.0%
CCOC(=O)[C@@H]1[C@H]2COc3ccccc3[C@@H]2N2C(=O)N(c3cccc(F)c3)C(=O)[C@]12C	-2.3%	-8.8%	1.2	0.0%	6.3%
CC(=O)N1c2ccc(S(=O)(=O)NCCC(=O)Nc3ccc(Cl)cc3)cc2CC1C (stereo not drawn)	18.4µM*	?	3.1	6.6%	2.5%
CC1=NN(C(=O)c2ccoc2C)C(O)(C(F)(F)F)C1 (stereo not drawn)	2.91µM*	2.31µM*	-1.8	14.4%	3.4%
CCOc1ccc(C(=O)CSc2nnc3cc(C)c4ccccc4n23)cc1	6.5%	-21.3%	.	.	.
COc1ccc(C(=O)O/N=C(\N)Cc2ccc(Cl)c(Cl)c2)cc1OC	16.4µM*	?	-6.4	14.6µM*	?
CCCCCOc1ccc(C(=O)C(c2ccccc2)N2CCOCC2)cc1 (stereo not drawn)	20.6µM*	?	?	-11.1%	-24.5%
O=C(Nc1cc(Cl)ccc1Cl)c1cc([N+](=O)[O-])cc(Br)c1O	1.6%	-7.7%	.	.	.
O=C(/C=C/c1ccc2c(c1)OCO2)NCCS(=O)(=O)N1CCN(c2ccc(F)cc2)CC1	?	-26.4%	3.4	-29.8%	?
Cc1nc(NCc2cnn(C)c2C)sc1-c1ccn(CC2COc3ccccc3O2)n1 (stereo not drawn)	-6.4%[9.04 µM]	?	.	.	.
Cn1c(=O)c2c(nc(NCCCO)n2Cc2cccc(Br)c2)n(C)c1=O	?	?	32.1	1.1%	-0.4%
COc1ccccc1C(CNC(=O)C(C)Oc1ccc(Br)cc1)N1CCCC1 (stereo not drawn)	-15.7%	?	-24.2	-2.4%	-13.9%
O=C(Nc1cc(Cl)ccc1N1CCOCC1)c1ccc(N2CCCCC2)c([N+](=O)[O-])c1	?	?	-6.2	-15.5%	5.2%
O=C(C1=C[C@H](c2ccccc2)C[C@H](OCc2ccc(CO)cc2)O1)N1CCN(Cc2ccccc2)CC1	?	?	-60.1*	-15.2%	-8.7%
O=C(NCc1cccs1)c1nc2c(nnn2Cc2ccccc2Cl)c(=O)[nH]1	4.11µM*	2.59µM*	0.0	4.61µM*	3.26µM*
CCC(=O)Nc1ccc(C(=O)N/N=C/c2cccnc2)cc1	-8.5%	22.8%	18.6	6.0%	9.0%
COc1ccc(-c2ccc(C)cc2)cc1[C@H]1[C@@H]2C=CCC[C@@]2(C)C(=O)N1Cc1ccccc1	?	?	4.2	?	?
CCC(C)(C(=O)NC1CCCC1)N(Cc1cccs1)C(=O)c1ccc2c(c1)OCO2 (stereo not drawn)	18.4µM*	20.6µM*	-14.1	-1.9%	-13.4%
COc1ccccc1C(=O)COC(=O)c1ccc(Cl)nc1	4.5%	?	1.2	8.6%	8.2%
COc1ccc(CN2CCCC(n3cc(C(=O)N4CCCCC4)nn3)C2)c(OC)c1 (stereo not drawn)	-0.1%[9.04 µM]	-6.4%	.	.	.
CCOC(=O)C1=CCC(c2cccc3ccccc23)N(S(=O)(=O)c2ccc(C)cc2)C1 (stereo not drawn)	14.6µM*	18.4µM*	0.0	-15.9%	-27.9%
CC(C)(C)S(=O)N1Cc2cc(C(=O)NCCCN3CCOCC3)nc(-c3cccc(-c4cc5ccccc5o4)c3)c2[C@@H]1CCO (stereo partly drawn)	13µM*	18.4µM*	-8.6	?	?
Cc1c(Cl)cccc1NC(=O)Cn1c(=O)nc(-c2ccccc2)c2ccccc21	?	16.4µM*	.	.	.
CCOc1ccccc1C1CC(=O)Nc2cc(C)c(C)cc21 (stereo not drawn)	2.59µM*	4.11µM*	57.5	?	14.6µM*
CCOC(=O)c1c(C)[nH]c(C)c1C(=O)COC(=O)c1ccc(OC)cc1	-15.2%	-15.7%	-5.9	0.0%	-11.0%
SMILES	TDP1 cell CPT	TDP1 cell noCPT	IL-1B inflam inh	HT1080NT lethal	HT1080 IDH1KD tx
Cc1cc(C(=O)N2CCCC(C)(C(=O)NS(=O)(=O)C3CC3)C2)nn1C(C)(C)C (stereo not drawn)	?	2.91µM*	26.0	22.4%	25.0%
CC(C)NC(=O)c1ccccc1NC(=O)C(C)Oc1ccccc1 (stereo not drawn)	-27.2%	-0.7%	-2.0	0.8%	-4.7%
COc1ccc(CCNC(=O)c2ccc3c(c2)N(Cc2ccc(F)cc2)CCS3)cc1OC	?	14.6µM*	-2.0	-0.1%	-5.1%
Cc1ccc(-c2nc(-c3ccccn3)no2)cc1Cl	?	11.6µM*	17.4	?	?
CS(=O)(=O)c1cccc(C(=O)Nc2ccc(-c3nc4ccccc4[nH]3)cc2)c1	8.2µM*	7.31µM*	-4.3	11.6µM*	11.6µM*
O=C(Cc1csc(Nc2nc(=S)[nH]c3ccccc23)n1)NCc1ccccc1Cl	20.6µM*	4.61µM*	18.3	11.0%	-0.7%
CCCCCn1c(=O)[nH]c2cc(C(=O)N3CCN(c4cccc(C(F)(F)F)c4)CC3)ccc2c1=O	10.3µM*	7.31µM*	.	.	.
COc1ccc(C(=O)O/N=C(\N)Cc2ccc(Cl)cc2)cc1OC	16.4µM*	20.6µM*	-54.1*	14.6µM*	?
CC(C)CNC(=O)C1CCN(c2ccc(S(=O)(=O)N3CCOCC3)cc2[N+](=O)[O-])CC1	-26.6%	?	-12.8	-4.9%	-1.6%
CC(C)Cc1cc(C(C)(C)C)ccc1OC(=S)N(C)C	?	?	19.7	-13.9%	-5.4%
O=C(Cn1cc(S(=O)(=O)N2CCCC2)c(S(=O)(=O)N2CCCC2)c1)Nc1ccccc1	1.7%	-28.1%	.	.	.
COc1ccc(S(=O)(=O)Nc2ccccc2-c2nnn(CC(=O)Nc3ccccc3OC)n2)cc1	6.51µM*	8.2µM*	-0.6	-1.8%	-2.0%
CCN(CC)C(=O)CSc1nc2c(sc(=S)n2-c2ccccc2)c(=O)n1-c1ccccc1OC	9.2µM*	?	-6.3	-14.3%	-20.9%
CCc1nnc2c(NCc3ccccc3)nc3ccccc3n12	5.2%	-17.6%	.	.	.
CN1CCN(c2ccc(C(CC(N)=O)NC(=O)c3ccccc3)cc2[N+](=O)[O-])CC1 (stereo not drawn)	4.5%	-22.4%	14.8	5.8%	6.5%
COc1cc(C(=O)Nc2ccc(C)c(S(=O)(=O)N(C)C)c2)ccc1OCC(=O)N1CCOCC1	-29.2%	-24.3%	-3.8	4.9%	10.9%
CCCS(=O)(=O)NCc1c(C)ncc2c1CCN(C(=O)c1cccc(Cl)c1F)C2	22.3%[9.04 µM]	-20.7%	.	.	.
COc1ccccc1C(=O)Nc1cc(-c2ccc(C)cc2)no1	?	13µM*!	?	-9.7%	-8.8%
COc1cc(CCCN2C(=S)NC[C@@H]2c2ccccc2)cc(OC)c1OC	25.9µM*	16.4µM*	0.9	4.4%	-3.5%

Screens from PubChem BioAssay.
